SW480 rereplic – induces DNA re-replication in SW480 colon adenocarcinoma cells. SW480 DNA re-replication, Hoechst DNA content imaging, 48 h. Potency, µM (series often up to 46.1 µM), hits mostly activators. hit rate 1.8% among 340,000; also: nearly all actives have a fitted effect of over 55% in size
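Image-based read-out: total Hoechst fluorescence of nuclei (405 nm excitation, 500-530 nm emission), with hits raising the fraction of high-intensity nuclei. SW480 colon cells incubated 48 hr with compounds at 37 C.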
MCF10A rerep – induces DNA re-replication in MCF 10a normal breast cells; MCF 10A DNA re-replication, Hoechst nuclear intensity, 48 h; Potency, µM (titrated, usually from 46.1 µM), usual class: activators; hit rate 2.9% among 350,000; also: nearly all actives have a fitted effect of over 50% in size
HT1080 IDH1KD tx – toxicity to HT-1080 IDH1 knockdown cells (counter line); HT-1080 IDH1 knockdown viability, ATP luminescence, 48 h; Potency, µM (top dose mostly 46.1 µM), hits mostly cytotoxic; hit rate 2% among 360,000; AID 686971
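In this qHTS, HT-1080 cells depleted of IDH1 are exposed for 48 h at 37 °C to compound titrations. Toxicity is scored from CellTiter-Glo luminescence, with DMSO as full viability and medium alone as none.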
HT1080NT lethal – kills 2HG-producing HT-1080-NT fibrosarcoma cells. HT-1080-NT fibrosarcoma viability, CellTiter-Glo ATP luminescence, 48 h. Potency, µM (doses to about 46.1 µM), actives largely listed as cytotoxic. hit rate 1.6% among 360,000;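 also: NT is the 2HG producing partner of a matched IDH1 knockdown line; nearly all actives have a fitted effect of over 55% in size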
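Fibrosarcoma NT cells, 750 per well in 5% FBS RPMI, were exposed to compound for 48 hours. Viability: CellTiter-Glo luminescence.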
KB-V1 MDR tox – kills drug-selected multidrug resistant KB-V1 cells; Potency, µM (titrated, usually from 46.1 µM), most hits filed as cytotoxic; KB-V1 MDR cells viability, CellTiter-Glo, 72 h; hit rate 3.4% among 400,000; also: nearly all actives have a fitted effect of over 60% in size
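Cytotoxicity toward P-gp-expressing KB-V1 cells was determined as loss of CellTiter-Glo luminescence after 72 h at 37 degrees C. Compounds were tested in quantitative HTS format across a concentration range, with curves fitted to normalized data.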
KB-3-1 tox – KB-3-1 parental cell cytotoxicity. KB-3-1 viability, CellTiter-Glo ATP luminescence, 72 h. hit rate 1.4% among 400,000. Potency, µM (top dose mostly 46.1 µM), most hits filed as cytotoxic. AID 1347075; also: nearly all actives have a fitted effect of over 60% in size
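Viability of parental KB-3-1 cells, measured by CellTiter-Glo luminescence, followed a 72 h incubation at 37 °C with pinned compounds in phenol-red-free DMEM containing 10% FBS.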
Large screens that a line does not name were inactive. Most compounds without a hit are left out; they make up all but 8% or so of the library. Calls follow the shape of the dose curve; as a rule, active = well fitted curve in the direction sought with a large enough effect; inconclusive = small, poorly fitted or top-dose-only effect, or another doubt; inactive = no such curve, though single readings can be large; an effect the other way counts as inactive or inconclusive.

COc1ccc(C2C(Oc3ccccc3)C(=O)N2c2cc(C)ccc2C)cc1OC (stereo not given)	KB-V1 MDR tox 6.5µM
CCn1c(=NC(=O)C2COc3ccccc3O2)sc2c(C)ccc(OC)c21 (stereo not given)	MCF10A rerep 16µM, KB-V1 MDR tox inconclusive, KB-3-1 tox inconclusive
O=C(NCCCN1CCCC1=O)c1cc2nc(-c3ccco3)cc(C(F)(F)F)n2n1	KB-V1 MDR tox inconclusive
CCOc1ccc(Nc2c(S(=O)(=O)c3ccc(C)cc3)cnc3cc(OC)c(OC)cc23)cc1	KB-V1 MDR tox inconclusive (no result: SW480 rereplic, MCF10A rerep, HT1080 IDH1KD tx, HT1080NT lethal)
COc1ccc(C2C(Oc3ccccc3)C(=O)N2c2ccc(C)c(C)c2)cc1OC (stereo not given)	none
COCCCn1c(=N)c(S(=O)(=O)c2ccccc2)cc2c(=O)n3cccc(C)c3nc21	KB-V1 MDR tox inconclusive (no result: SW480 rereplic, MCF10A rerep, HT1080 IDH1KD tx, HT1080NT lethal)
Cc1ccc(C(C[N+](=O)[O-])c2c(N)n(C)c(=O)n(C)c2=O)cc1 (stereo not given)	MCF10A rerep 23µM, HT1080 IDH1KD tx inconclusive, HT1080NT lethal inconclusive, KB-V1 MDR tox inconclusive, KB-3-1 tox 16µM
O=C(c1cccc(N2C(=O)C3CC=CCC3C2=O)c1)N1CCCCCC1 (stereo not given)	KB-V1 MDR tox inconclusive
CC1=CC(=O)C(C(C)C)=C/C1=C(\c1cc(C(C)C)c(OP(=O)(O)O)cc1C)c1ccccc1C(=O)O	SW480 rereplic inconclusive, MCF10A rerep 21µM, HT1080 IDH1KD tx 23µM, HT1080NT lethal inconclusive, KB-V1 MDR tox inconclusive, KB-3-1 tox 16µM
O=C(C1CCCN(c2ncnc3c2nc2n3CCCCC2)C1)N1CCN(c2ccc(Cl)cc2)CC1 (stereo not given)	SW480 rereplic inconclusive, HT1080 IDH1KD tx inconclusive, HT1080NT lethal inconclusive, KB-3-1 tox 16µM
COc1cc(-c2oc3ccc(C)cc3c(=O)c2O)cc(OC)c1OC	KB-V1 MDR tox 23.1µM, KB-3-1 tox inconclusive (no result: SW480 rereplic, MCF10A rerep, HT1080 IDH1KD tx, HT1080NT lethal)
CCCCc1nnc(SCc2cc(=O)c3cc(C(=O)OCC)ccc3[nH]2)n1C	none (no result: SW480 rereplic, MCF10A rerep, HT1080 IDH1KD tx, HT1080NT lethal)
Cc1noc(C)c1C(=O)Nc1ccc(S(=O)(=O)N2CCCCC2)cc1	KB-V1 MDR tox inconclusive
COc1ccc(CCN2C(=O)c3cccnc3C2=O)cc1OC	none
COc1ccc(N(CC(=O)Nc2cc(Cl)ccc2C)S(=O)(=O)c2c(C)noc2C)cc1	MCF10A rerep 4.1µM, HT1080 IDH1KD tx inconclusive, HT1080NT lethal 5.8µM, KB-V1 MDR tox inconclusive, KB-3-1 tox 5.8µM
O=C1/C(=C/c2ccncc2)SC(=S)N1C1CCS(=O)(=O)C1 (stereo not given)	MCF10A rerep 21µM, HT1080NT lethal inconclusive, KB-V1 MDR tox inconclusive, KB-3-1 tox inconclusive
O=C(Nc1nc(-c2cccs2)cs1)c1ccc(S(=O)(=O)N2CCCC2)cc1	SW480 rereplic inconclusive, HT1080 IDH1KD tx inconclusive, HT1080NT lethal inconclusive, KB-V1 MDR tox inconclusive, KB-3-1 tox 16.4µM
CC(C)c1ccc(NC(=O)C2CCN(c3ncnc4c3nc3n4CCCCC3)CC2)cc1	SW480 rereplic inconclusive, MCF10A rerep 16µM
COC(=O)c1ccc2c(c1)C(C)(C)C(/C=C/c1ccc(O)cc1)=[N+]2C	SW480 rereplic 6.3µM, MCF10A rerep 7.1µM, HT1080 IDH1KD tx 2.8µM, HT1080NT lethal 5µM, KB-V1 MDR tox 6.3µM, KB-3-1 tox inconclusive
O=C(Nc1ccccc1N1CCOCC1)c1cc(-c2ccncc2)nc2ccccc12	KB-V1 MDR tox 18µM
O=C(C1CCCN(c2ncnc3c2nc2n3CCCCC2)C1)N1CCN(c2ccc(F)cc2)CC1 (stereo not given)	KB-V1 MDR tox inconclusive, KB-3-1 tox inconclusive
Cc1cc(NC(=O)c2ccccc2F)ccc1-c1nc2ccccc2s1	none (no result: SW480 rereplic, MCF10A rerep, HT1080 IDH1KD tx, HT1080NT lethal)
Oc1cccnc1Sc1cccc(C(F)(F)F)c1	none
CC(C)=CCOc1ccc(/C=C/C(=O)c2ccc(OCC=C(C)C)cc2OCC(=O)O)cc1	MCF10A rerep 11.9µM (no result: HT1080 IDH1KD tx, HT1080NT lethal, KB-V1 MDR tox, KB-3-1 tox)
Brc1ccc(C2=Nn3c(nnc3-c3n[nH]c4c3CCC4)SC2)cc1	SW480 rereplic inconclusive, MCF10A rerep inconclusive, HT1080 IDH1KD tx 0.651µM, HT1080NT lethal 1.16µM, KB-V1 MDR tox 1.16µM, KB-3-1 tox 0.326µM
CCOC(=O)Nc1nc(-c2ccccc2)c(C(=O)c2ccc(Cl)cc2)s1	SW480 rereplic 2.91µM, MCF10A rerep inconclusive, HT1080 IDH1KD tx 0.517µM, HT1080NT lethal inconclusive, KB-V1 MDR tox 1.3µM, KB-3-1 tox 1.16µM
CN1c2ccccc2C(C)(C)[C@]12C=Cc1cc(O)ccc1O2	SW480 rereplic inconclusive, MCF10A rerep inconclusive, HT1080 IDH1KD tx 18µM, HT1080NT lethal inconclusive, KB-3-1 tox inconclusive
Cc1ccc2c(c1)c1c(n2CC(O)Cn2c(C)nc3ccccc32)C(=O)CCC1 (stereo not given)	KB-3-1 tox inconclusive
